The values below come from PubChem BioAssay AID431 (Sanford-Burnham Center for Chemical Genomics, 2006).

Structures are written as SMILES. About 1,100 (1.7%) of roughly 63,000 compounds were called active. The sample as a whole holds a higher share of actives than the screen did. Measured potencies and affinities stand elsewhere. Values without a mark were called inactive.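 Rule for the calls: active = compounds whose percent cytotoxicity in the single-dose primary screen, scaled between solvent and toxic-drug controls, exceeds 50; inactive = the rest.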

A short description of the assay: viability loss of HPDE-C7K cells – cell-based, fluorescence, HTS, primary screen (AID 431).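 Note: 0% = DMSO solvent wells and 100% = doxorubicin-treated wells.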 To be noted: HPDE-C7K KRASV12 cells, Alamar Blue viability, 48 h; at 10 µM; active compounds read high. On the technique in general: Resazurin is reduced to fluorescent resorufin, in cell work by metabolically active cells.
With `Cc1ccc(C)c(Cn2c(C(C)O)nc3ccccc32)c1` (centres undefined), the cytotoxicity was -16.7%.
As for `CCN(CC)c1ccc(NC(=O)Nc2cccc(C(C)=O)c2)cc1`, the cytotoxicity is 16.4%.
Under `CC(=O)Nc1ccc(S(=O)(=O)c2ccc(N)cc2)cc1` stands -14.7%; under `CCC1(C)Cc2c(sc3c2c(=O)n(C)c2nnc(SCc4ccccc4)n32)CO1` (centres undefined), 3.4%; under `O=C(Nc1ccc2nc(-c3ccco3)c(-c3ccco3)nc2c1)N1CCCCCC1`, 38.8%.
Consider `Cc1cc2n(n1)C(c1ccc(N(C)C)cc1)Nc1ccccc1-2` (centres undefined), for which the cytotoxicity is 23.5%.
Regarding `Cc1cc(C)cc(NC(=O)CSc2nc3c(c(=O)n2C)SC(C)C3)c1` (centres undefined), the cytotoxicity was -5.2%.
With `CCC(=O)NCCC(c1ccco1)c1ccccc1OC` (centres undefined) the figure was -5.9%; with `Cc1onc(-c2ccccc2Cl)c1C(=O)Oc1cc(N)n(S(=O)(=O)c2ccc(F)cc2)n1`, 36.8%; with `CCOC(=O)CSc1nc2ccccc2c(=O)n1Cc1ccco1`, -3%.
With `CCCCCOc1ccc(OC(=O)c2ccncc2)cc1` the figure was -0.5%.
For `Cc1ccccc1OCCCC(=O)Nc1ccc(N2CCOCC2)cc1`, the cytotoxicity is 1.2%.
With `Cc1ccc(NC(=O)NC2CCCCC2)cc1Cl` the figure was -4%; with `COc1ccccc1C(=O)Nc1nc2ccc(S(C)(=O)=O)cc2s1`, -0.1%; with `COc1ccc(-c2nnc3n2N=C(c2ccccc2)CS3)cc1OC`, -3%.
Under `CCOC(=O)c1[nH]c2ccc(OC)cc2c1NC(=O)C(C)N1CCSCC1` (centres undefined) stands 31.2%; under `CCCCNC(=O)c1c(N)n(/N=C/c2ccccn2)c2nc3ccccc3nc12`, 38.1%.
Take `COc1ccc(S(=O)(=O)C(C#N)c2nc3ccccc3nc2N2CCCC(C)C2)cc1` (centres undefined): the cytotoxicity is 60.2% (active).
Under `O=C(CCCC(=O)N(CC(=O)NC1CCCC1)Cc1ccc(F)cc1)Nc1ccccn1` stands 14.7%; under `Cc1ccc(-n2c(SCC(=O)Nc3ccc4c(c3)OCO4)nnc2-c2ccoc2C)cc1`, 17%.
Under `CCCOc1cccc(C(=O)Nc2cccc(NC(=O)c3ccco3)c2)c1` stands 7.4%; under `CCOc1ccccc1Nc1ccc(C(=O)O)cc1NC(C)=O`, 0.6%; under `COc1cc(-c2nnc(COc3ccc4cc(Br)ccc4c3)o2)cc(OC)c1OC`, 75.7% (active).
With `c1cc2c(cc1Nc1nc(-c3ccc4c(c3)OCO4)cs1)OCCO2` the figure was 56.7% (active); with `FC(F)C(F)(F)C(F)(F)C(F)(F)c1cc(-c2ccccc2)n[nH]1`, 82.9% (active); with `CC(/C=C/c1ccccc1)=N/O`, -7.4%.
For `CCN1C(=O)c2cccc3c(NC(=O)c4ccc5c(c4)OCCO5)ccc1c23`, the cytotoxicity was 95.1% (active).
With `c1ccc2c(c1)[nH]c1c(N3CCC4(CC3)OCCO4)ncnc12` the figure was 23.3%; with `N#CCCN(CCC#N)C(=O)c1ccc2c(c1)OCO2`, -3.2%; with `COC(=O)[C@@H](NC(=O)Nc1ccccc1F)C(C)C`, 1.9%.
Consider `O=C(CCCCCn1c(SCc2ccncc2)nc2ccccc2c1=O)NCc1ccco1`, for which the cytotoxicity is 9.3%.
With `CCCCN(CC)S(=O)(=O)c1ccc(C(=O)Nc2nnc(-c3cccs3)o2)cc1` the figure was 52.7% (active); with `CCOc1ccc(C(=O)NCc2cccnc2)cc1`, 0.5%.
As for `COc1ccc(OC)c(C2C(C#N)=C(N)Oc3cc(N)ccc32)c1` (centres undefined), the cytotoxicity is 9.4%.
Regarding `CSc1nc(N2CCOCC2)c2ccccc2n1`, the cytotoxicity is 9.1%.
Under `CC1C(=O)C(C)C(c2cccs2)NC1c1cccs1` (centres undefined) stands -4.9%.
Under `O=C1c2[nH]nc(-c3ccccc3O)c2C(c2ccccc2)N1Cc1ccco1` (centres undefined) stands 32.3%.
Under `CCOC(=O)C1C(=O)CC(C)(O)C(C(=O)OCC)C1c1ccco1` (centres undefined) stands 1.3%; under `O=S1(=O)Nc2c(ccc3cccnc23)-c2ccccc21`, 86% (active).
Turning to `CC1=CC(C)(C)N2C(=O)C3(C(C#N)=C(N)Oc4cc(C)oc(=O)c43)c3cccc1c32` (centres undefined), the cytotoxicity was -4.3%.
With `Cc1nc(N2CCCC2)c2nnn(Cc3ccccc3Cl)c2n1` the figure was -7.7%.
In the case of `COc1ccccc1NC(=O)N(Cc1ccco1)Cc1cc2c(C)ccc(C)c2[nH]c1=O`, the cytotoxicity is 33.2%.
In the case of `O=C(NC1CCCCC1)N1CCCCCCC1`, the cytotoxicity is -4.9%.
In the case of `CC(=O)Nc1ccc(S(=O)(=O)c2ccc(N)cc2)cc1N`, the cytotoxicity was -5.2%.
Under `CSc1ccccc1NC(=O)c1cnccn1` stands -5.1%; under `COc1cc2c(cc1OC)C1Cc3ccc(OC)c(OC)c3CN1CC2` (centres undefined), -5%; under `O=C1CC(C(=O)Nc2ccccc2C(=O)O)C(c2ccccc2)O1` (centres undefined), -6.7%.
With `COc1cccc(N2CCN(Cc3coc4c(Cl)cc(Cl)cc4c3=O)CC2)c1` the figure was 65% (active).
Under `O=C(c1c(Cl)nc2sccn12)N(C(=O)c1c(Cl)nc2sccn12)c1ccc(Cl)cn1` stands 16%; under `O=C(O)c1ccc(Cl)c(S(=O)(=O)NCc2ccco2)c1`, -11.1%; under `Cc1ccc(C(=O)c2coc3ccc(O)c(CN4CCN(C)CC4)c23)cc1`, -9%.
Take `CN1CCN(Cc2ccc(OCc3ccccc3)cc2)CC1`: the cytotoxicity is 33.9%.
Under `CCOC(=O)c1ccc(NC(=O)CSc2nnc(-c3cccs3)n2CC)cc1` stands 0.1%; under `CCOC(=O)CSC(CC)C(=O)Nc1nnc(C(C)C)s1` (centres undefined), 1.3%; under `COc1ccc(OC)c(-c2nnc(NC(=O)C(C)Sc3nncn3C)s2)c1` (centres undefined), 4.7%.
`CCCCCCOC(=O)C(C#N)c1nc2ccccc2nc1N1CCN(CC)CC1` (centres undefined): the cytotoxicity is 5.9%.
Under `CN1C(=O)/C(=C2/C=CC=CN2C)OC1=S` stands -24.5%.
With `O=C(OCc1nc2ccccc2s1)c1cccc(S(=O)(=O)N2CCOCC2)c1` the figure was 4.7%; with `c1ccc(-c2ccc(-n3ccnc3)cc2)cc1`, 2.4%.
`CCC(c1nnnn1Cc1ccco1)N(CCc1ccccc1)Cc1cc2cc(C)ccc2[nH]c1=O` (centres undefined): the cytotoxicity was 36%.
With `Cc1cc(NC(=O)CSc2nc3c(c(=O)n2-c2ccccc2)SC(C)C3)no1` (centres undefined) the figure was 5.9%.
Under `Cn1nnnc1Sc1ncnc2scc(-c3ccccc3)c12` stands 11.1%; under `O=C(NCc1ccoc1)c1ccc(NC(=O)c2ccccc2Cl)cc1`, -12.8%.
Turning to `Cc1cc2nc(SCCN3CCCC3)[nH]c2cc1C`, the cytotoxicity was 16.7%.
Under `C#CCOC(=O)CCC(=O)Nc1cc(OC)nc(OC)n1` stands -8%.
With `O=C(NCCCN1CCCC1=O)C1CCN(S(=O)(=O)N2CCOCC2)CC1` the figure was -9.6%; with `CC(C)(C)Nc1ncnc2c1cnn2-c1ccccc1`, 17.2%.
Consider `CCC(C)NC(=O)CN(c1ccc2c(c1)OCO2)S(=O)(=O)c1c(C)n[nH]c1C` (centres undefined), for which the cytotoxicity was 3.1%.
Under `CCN(Cc1ccccc1)S(=O)(=O)c1ccc(C(=O)Nc2nnc(-c3ccccc3OC)o2)cc1` stands 37.9%.
With `Cc1[nH]n2c(=O)cc(C(C)(C)C)nc2c1-c1ccccc1` the figure was 81.8% (active); with `Cc1cc(C)c(C#N)c(SCC(=O)CC(=O)OC(C)C)n1`, 29.7%; with `COc1ccccc1NC(=O)CC1Nc2ccccc2NC1=O` (centres undefined), -4.5%.
Under `CCOC(=O)C1CCN(c2c(NCCN3CCCCC3C)c(=O)c2=O)CC1` (centres undefined) stands 2.6%; under `Cn1c(N2CCCC2)nc2c1c(=O)n(Cc1ccc(Cl)cc1)c(=O)n2C`, 26.3%; under `CC(C)Cc1cc(C(=O)O)n[nH]1`, 9.9%.
Consider `O=C(CSc1ncnc2ccccc12)N1CCCC1`, for which the cytotoxicity was -10.1%.
With `Cc1c(C(=O)O)[nH]c2c1C(=O)CC(c1ccccc1)C2` (centres undefined) the figure was -8.9%; with `O=C(Cc1ccc2c(c1)OCCO2)c1c(O)cc(O)cc1O`, 62.7% (active); with `Cc1ccc(-c2noc(CCC(=O)N3CCCC3)n2)cc1`, -6.9%.
Consider `O=C1CC(c2ccco2)CC(O)=C1C=NCCN1CCNCC1` (centres undefined), for which the cytotoxicity is -12.7%.
Under `COc1ccccc1-n1c(SC)nc(O)cc1=O` stands 6.5%; under `OC(CNCc1ccco1)Cn1c2ccccc2c2ccccc21` (centres undefined), 40.9%; under `Cc1cccc(COc2ccc(/C(O)=C3\C(=O)C(=O)N(CCN(C)C)C3c3ccncc3)cc2)c1` (centres undefined), 0.7%.
Regarding `Cc1ccc(CNC(=O)CCCn2c(=O)[nH]c3ccccc3c2=O)cc1`, the cytotoxicity is -8.5%.
Under `Cn1cccc1C(C(=O)NC1CCCCC1)N(C(=O)Cc1cccs1)C1CC1` (centres undefined) stands -22.4%.
Take `COc1cccc(-c2nnc(NC(=O)c3ccc(S(=O)(=O)N4CCOCC4)cc3)o2)c1`: the cytotoxicity was 1%.
With `COc1cc2c3c(c1)C1(C(=O)N3C(C)(C)C=C2C)C(C#N)=C(N)Oc2cc(O)ccc21` (centres undefined) the figure was -21.4%; with `CCOC(=O)C1=C(C)OC(N)=C(C#N)C1c1ccc(OC)c(C)c1OC` (centres undefined), 2.9%; with `O=C(Nc1ccncc1)c1ccc2c(c1)OCCO2`, -6.9%.
Under `COc1ccc(-c2nnc(NC(=O)c3ccc(S(=O)(=O)N4COCC4(C)C)cc3)o2)cc1` stands 14.3%.
Under `O=C(C1=C(O)C(=O)N(CCN2CCOCC2)C1c1ccccc1)c1cccs1` (centres undefined) stands -12.1%; under `Cc1ccc(-c2nnc3ccc(SCC(=O)N4CCCCC4)nn23)cc1`, -7%; under `CCCCOc1ccc(-c2ncc(Cl)cn2)cc1`, -15%.
On to `CC(=O)c1ccc(NC(=O)c2noc3c2CCCCC3)cc1`, for which the cytotoxicity was 16.4%.
With `COc1ccc(-c2nc(CS(=O)CC(=O)NCC3CCCO3)c(C)o2)cc1` (centres undefined) the figure was -1.7%; with `Nn1c(-c2cccs2)nc2sc3c(c2c1=O)CCCC3`, -1.9%; with `CCn1cc(C(=O)NCc2ccccn2)c(=O)c2cc(F)c(N3CCN(C)CC3)cc21`, 2.1%.
Under `Cc1c(/C=N/n2cnnc2)c2ccccc2n1CCOc1ccccc1` stands 43.4%.
With `O=C1CC(c2cccc(Cl)c2)Cc2nc(N3CCOCC3)ncc21` (centres undefined) the figure was -18.3%.
